# Data published in PubChem BioAssay AID540356 (Broad Institute, 2011).
# Hit rate of the full screen: of about 2,500 compounds, about 360 (14%) were called active.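 The calls were made as follows: active = signal-lowering compounds whose fitted half-maximal concentration AC50 is no higher than ten times their top tested concentration; inconclusive = flat curve with 30 to 70% inhibition, or poor fit; inactive = flat within 30%, signal increase, or AC50 above limit.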 A selection follows.
# Test: HRP/luminol detection interference without ALR, dose response, artefact control for ALR inhibitor project, biochemical, luminescence, no ALR or DTT, cherry-pick (AID 540356);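 as to activity change, negative = inhibition: 0% = median of neutral control wells and -100% = median of quercitin 100 µM wells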
# Details: HRP/H2O2 luminol luminescence counterscreen; series mostly up to 10 µM; activity change, negative = inhibition: at the top concentration
Compound,"activity change, negative = inhibition",AC50
CC(C)c1ccc(NC2CCCN(C(=O)c3cc(C(C)C)nc(N)n3)C2)cc1 (stereo unspecified),-1.39% (inactive),
CCS(=O)(=O)N1Cc2ccccc2CC1C(=O)N1CCN(c2ccccc2)CC1 (stereo unspecified),1.97% (inactive),
COc1ccc(-c2nc(=S)[nH][nH]2)cc1,,2.94 µM (active)
CN=c1scc(-c2ccccc2F)n1/N=C(\C)c1cccnc1,3.25% (inactive),
Oc1ccc(O)c(-c2cnns2)c1,,5.54 µM (active)
COc1ccc(NC2CCCN(C(=O)c3cn(C)c4ccccc34)C2)cc1 (stereo unspecified),-14.7% (inactive),
COc1cc(C(=O)n2nc(C)cc2C)ccc1O,-6.95% (inactive),
CC1(CCC(=O)N2CCCC(Nc3ccc(F)cc3)C2)CC1 (stereo unspecified),-2.92% (inactive),
Cc1ccc(CS(=O)Cc2ccc(C(=O)N3CCN(c4ccccc4)CC3)o2)cc1 (stereo unspecified),0.836% (inactive),
FC(F)(F)c1ccc(-c2nc(=S)[nH][nH]2)cc1,-5% (inactive),
Oc1cccc(Nc2c3ccccc3nc3ccccc23)c1,-4.8% (inactive),
COc1cc(C(=O)N/N=C/c2cccc(Oc3ccccc3)c2)ccc1O,-5.05% (inactive),
CCN(CCCNS(=O)(=O)c1ccc2c(c1)CCN2C(C)=O)c1cccc(C)c1,-1.53% (inactive),
O=C(CC1CCCC1)N1CCCC(Nc2ccc(F)cc2)C1 (stereo unspecified),0.017% (inactive),
O=C(Cc1ccc(Cl)cc1)N1CCN(c2ccccc2)CC1,-0.387% (inactive),
COc1ccc(N2CCN(C(=O)c3ccc(SC)cc3OC)CC2)cc1,0.908% (inactive),
CCN(CC)c1ccc(NS(=O)(=O)c2ccc(OC)cc2)cc1,-0.963% (inactive),
C(=C\c1nc2ccccc2[nH]1)/c1ccccc1,-1.61% (inactive),
Cc1ccc(S(=O)(=O)N2CCN=C2SCc2cccnc2)cc1,-1.98% (inactive),
COc1ccc(C2NC(=O)CS2)cc1OC (stereo unspecified),7.69% (inactive),
COc1ccc(-n2c(-c3ccc(OC)c(OC)c3)n[nH]c2=S)cc1,-7.41% (inactive),
Cc1ccc(NCCC(=O)c2cccs2)cc1C,-0.813% (inactive),
CCn1c(-c2ccc(N)cc2)nc2ccccc21,5.07% (inactive),
COc1ccccc1N1CCN(CCc2n[nH]c(=S)n2-c2ccccc2)CC1,-1.88% (inactive),

Compound,"activity change, negative = inhibition",AC50
Cc1cccc(C2CN(C)CCc3c2cc(O)c(O)c3Cl)c1 (stereo unspecified),,8.78 µM (active)
CCc1ccc(NCc2ccc(OC)c(Cn3ccnc3)c2)cc1,0.244% (inactive),
CCN(CC)c1ccc(/C=N/NC(=O)c2cccc(N3CCCC3=O)c2)cc1,-1.14% (inactive),
COC(=O)C1C(C(C)C)N(c2ccccc2)OC1(C)O (stereo unspecified),0.721% (inactive),
Cc1ccc(C(=O)Nc2cccc([N+](=O)[O-])c2)cc1S(=O)(=O)Nc1ccc(C(=O)O)cc1,-1.41% (inactive),
COc1cccc(NC(=O)CN2CCN(c3ccc(F)cc3)CC2)c1,0.116% (inactive),
O=C(O)c1ccc(CSc2nc3ccc(NC(=O)c4ccccc4C(=O)O)cc3s2)cc1,-0.1% (inactive),
CCN(CC)c1ccc(NC(=O)CN2CCN(c3nc(C)cc(C)n3)CC2)cc1,-15.6% (inactive),
Cc1c(Cl)cccc1-n1c(-c2cccnc2)n[nH]c1=S,-8.61% (inactive),
Cc1ccc(C2C(C#N)=C(N)Oc3cc(N)ccc32)cc1 (stereo unspecified),0.893% (inactive),
Cc1cc(-c2nsc(=O)o2)c(S(C)(=O)=O)s1,-3.28% (inactive),
COc1cc(/C=N/NC(=O)c2cc(-c3ccc4c(c3)OCO4)n[nH]2)ccc1O,-3.44% (inactive),
S=c1[nH]cc(-c2ccccc2)[nH]1,-10.6% (inactive),
O=C1N/C(=N\S(=O)(=O)Cc2ccccc2)S/C1=C/c1cc([N+](=O)[O-])ccc1O,-0.915% (inactive),
COc1cc(/C=C2\CCCc3c2nc2ccccc2c3C(=O)O)cc(Br)c1O,-1.92% (inactive),
CC(=O)Nc1nc(C)c(-c2csc(Nc3ccc(O)cc3)n2)s1,-8.34% (inactive),
CN(C)S(=O)(=O)c1ccc(-c2cn3ccccc3n2)cc1,-0.3% (inactive),
Clc1ccc(-n2nnc(-c3nccs3)n2)cc1Cl,-1.28% (inactive),
CNc1nnc(-c2cccc(N(C)C)c2)s1,,1.05 µM (active)
Oc1ccc(NCc2cccs2)cc1,-11.6% (inactive),
O=C(NNc1nc2cc3c(cc2s1)OCO3)c1ccccc1,-0.28% (inactive),
Cc1cc(S(=O)(=O)N2CCN(c3ccccc3O)CC2)c(C)s1,-1.49% (inactive),
COc1c(F)c(F)c(C(=O)O)c(Nc2ccc(C)cc2C)c1F,-2.48% (inactive),
CCCCC(NC(=O)Cc1c(C)c2cc3c(C)c(C)oc3c(C)c2oc1=O)C(=O)O (stereo unspecified),-14.1% (inactive),

Compound,"activity change, negative = inhibition",AC50
COc1cc2c(ccc3cc(OC)c(OC)c(O)c32)cc1O,-17% (inactive),
CC(C)c1ccc(NC(=O)Cc2c(C(=O)O)n(C)c3ccccc23)cc1,-6.86% (inactive),
COc1ccc(-c2n[nH]c(C)c2-c2ccccc2OC)c(O)c1,-3.28% (inactive),
Cc1nc(C(F)(F)F)c(C(=O)O)cc1-c1nc(-c2ccccc2)cs1,-3.6% (inactive),
Cn1c(CNS(=O)(=O)c2ccc(Br)cc2)n[nH]c1=S,-0.165% (inactive),
Cc1cc(C)nc(Sc2c(C)nn(-c3ccccc3)c2C)n1,-0.742% (inactive),
O=C(NNc1c2ccccc2nc2ccccc12)c1ccc(O)cc1O,-6.84% (inactive),
Cc1cccc(-n2c(-c3ccoc3C)n[nH]c2=S)c1,-11.9% (inactive),
CN(C)c1ccc(NC(=O)CN2CCc3ccccc3C2)cc1,-5.48% (inactive),
Cc1cc(C)cc(N2C(=O)CSC2c2ccccn2)c1 (stereo unspecified),-4.34% (inactive),
COc1ccc(C)cc1NC(=O)c1cc2c(CO)cnc(C)c2oc1=N,1.17% (inactive),
CCc1cc(C(=O)c2ccc(OC)cc2)c(NC(=O)CC(C)(C)CC(=O)O)s1,-10.1% (inactive),
S=c1nccc(-c2cccs2)[nH]1,,3.95 µM (active)
COc1ccc(S(=O)(=O)N/N=C(/C)c2ccncc2)c(OC)c1,-4.06% (inactive),
O=C(O)C(c1ccccc1)N1C(=O)/C(=C\c2ccc(-c3cccc(Cl)c3)o2)SC1=S (stereo unspecified),-3.18% (inactive),
Cc1occc1C(=O)NCCCCc1ccccc1,-2.42% (inactive),
CC(C)=NNc1nc(-c2ccc(N3C(=O)CCC3=O)cc2)cs1,,6.32 µM (active)
COC(=O)Nc1ccc(S(=O)(=O)N2CCC(C(=O)N(C)C3CCCCC3)CC2)cc1,-4.36% (inactive),
C/C(=N\Nc1nc2ccccc2[nH]1)c1cccs1,-8.06% (inactive),
CN(C)c1ccc(/C=N/NC(=O)CCC(=O)NCc2ccccc2)cc1,1.49% (inactive),
CCN(CCCNC(=O)CNC(=O)Cn1cnc2ccccc2c1=O)c1ccccc1,-0.598% (inactive),
Oc1ccccc1N1CCN(c2nnnn2-c2ccccc2)CC1,2.71% (inactive),
CC(=O)N1CCN(c2ccc(NCc3ccccc3)cc2)CC1,,8.41 µM (active)
CCn1c(-c2ccc(Cl)cc2)n[nH]c1=S,-8.41% (inactive),

Compound,"activity change, negative = inhibition",AC50
CCCn1cnc2cc(NCc3ccccc3O)ccc21,1.95% (inactive),
CC(C(=O)NC1C=CS(=O)(=O)C1)N1C(=O)/C(=C\c2ccccc2)SC1=S (stereo unspecified),-1.27% (inactive),
N#Cc1cnn(-c2ccccc2)c1NC(=O)CN1CCN(c2ccccc2)CC1,-1.31% (inactive),
O=C(Nc1nnc(-c2cccnc2)o1)c1cccc([N+](=O)[O-])c1,2.15% (inactive),
Cc1cc(C)c(S(=O)(=O)Nc2ccc(O)cc2)c(C)c1,,9.93 µM (active)
CCN(CC)Cc1c(-c2ccccc2)[nH]c2ccc(C)cc2c1=O,-0.224% (inactive),
Cc1ccc(N/N=C2/CCCNC2=O)cc1,-2.46% (inactive),
CCN(CC)c1ccc(NC(=O)c2ccc(Br)o2)cc1,,> 10 µM (inactive)
CCc1ccc(-c2csc3[n+]2CCN3C(C)=O)cc1,-4.47% (inactive),
COc1cc(-c2nc(=S)[nH][nH]2)cc(OC)c1OC,,3.9 µM (active)
COc1ccc(N2C(=O)CSC2c2ccc([N+](=O)[O-])cc2)cc1 (stereo unspecified),0.574% (inactive),
Oc1ccc(Br)cc1-c1cc(-c2ccco2)[nH]n1,-3.86% (inactive),
COc1ccc(/C=N/NC(=O)c2ccn[nH]2)cc1CSc1ccccn1,-0.553% (inactive),
Cc1ccc(Sc2ccc(S(=O)(=O)Nc3ccc(C(=O)O)cc3)cc2)cc1C,-7.49% (inactive),
COc1cc(/C=N/NC(=O)c2cccc(NC(=O)c3ccccc3)c2)ccc1O,-4.89% (inactive),
COc1ccc(/C=N\NC(=O)CCN2CCN(c3ccccc3)CC2)cc1OC,0.672% (inactive),
COc1ccc(CNc2nc3ccccc3n2C(C)C)c(O)c1,-1.78% (inactive),
CC(c1ccc(F)cc1)n1c(-c2cccs2)n[nH]c1=S (stereo unspecified),-0.882% (inactive),
Cc1cccnc1Nc1nc(-c2ccc(O)cc2O)cs1,-5.97% (inactive),
Cc1cc(Oc2ncccc2[N+](=O)[O-])c2cc(Cl)ccc2n1,0.22% (inactive),
Cc1ccc(N2C(=O)CC(NNC(=O)c3cccc(S(=O)(=O)N4CCCC4)c3)C2=O)cc1 (stereo unspecified),0.793% (inactive),
Nc1nc(-c2ccc3ccccc3c2)cs1,0.746% (inactive),
COc1cc(/C=N/NC(=O)Cn2cnc3c2c(=O)n(C)c(=O)n3C)ccc1O,-4.29% (inactive),
COc1ccccc1N1CCN(S(=O)(=O)c2cccc(F)c2)CC1,-2.52% (inactive),

Compound,"activity change, negative = inhibition",AC50
Oc1ccc(/C(Cc2ccccn2)=N\Nc2ccccc2)c(O)c1,-13% (inactive),
O=C(O)c1ccc(Sc2nnc(-c3cccc(Br)c3)o2)c([N+](=O)[O-])c1,0.002% (inactive),
Nc1cccc(CCc2ccncc2)c1,-1% (inactive),
S=c1[nH]nc(C2CCCCC2)n1/N=C/c1ccccn1,-9.61% (inactive),
C/C(=N\Nc1cccc(Cl)c1)c1ccncc1,3.05% (inactive),
O=C(Nc1ccccc1N1CCCC1)c1cccnc1,-10.3% (inactive),
O=C(Nc1ccc2snnc2c1)N1CCN(c2ccccc2)CC1,-2.31% (inactive),
CCc1ccc(CNc2ccc(N3CCN(C(C)=O)CC3)cc2)cc1,-9.6% (inactive),
Cc1ccc(NNC(=O)c2ccno2)cc1Cl,,0.327 µM (active)
O=C(O)Cn1cc(C(=S)N2CCCCC2)c2ccccc21,-14.5% (inactive),
Cc1ccc(CN2CCSc3ccc(C(=O)NCCCN4CCN(C)CC4)cc32)cc1,-4.31% (inactive),
O=C1NC(=O)/C(=C\c2ccc(O)cc2O)S1,,7.54 µM (active)
CCN(CC)c1ccc(NC(=O)CN2CCN(c3ccc(F)cc3)CC2)cc1,-1.86% (inactive),
Nc1ccc(-c2nc3cc(N)ccc3s2)cc1,7.41% (inactive),
CCN(CC)c1ccc(/C=N\NC(N)=O)cc1,-3.71% (inactive),
O=C(Nc1ccccc1N1CCCC1)c1ccccc1F,-1.54% (inactive),
COc1ccc2nc(N3CCCC3)[nH]c2c1,-7.05% (inactive),
COc1cccc(N2CCN(CC(=O)NC(C)c3ccccc3)CC2)c1 (stereo unspecified),-1.52% (inactive),
Clc1nnc(N2CCCCC2)c2ccccc12,-0.603% (inactive),
COc1ccc(N2CCN(C(=O)CCNS(=O)(=O)c3ccccc3)CC2)cc1,-0.005% (inactive),
